Assay results reported in publication PMC4552634, “A New Set of Chemical Starting Points with Plasmodium falciparum Transmission-Blocking Potential for Antimalarial Drug Discovery” (PLoS ONE, 2015).
The whole screen tested about 13,000 compounds, of which about 3,200 (25%) showed an effect of 50% or more. The list shows a part of the results.

test system: P. falciparum stage V gametocytes; design: BacTiter-Glo ATP luminescence viability of purified stage V gametocytes in 384-well plates, per cent inhibition versus DMSO; conditions: 48 h, 5 µM; inhibitor

| Structure (SMILES) | % Inhibition [%] |
| --- | --- |
| O=C(NC1CC1c1ccccc1)N(CCCn1ccnc1)Cc1csc(-c2ccc(CNCc3ccccc3)cc2)n1 (centres unmarked) [TCMDC-141644] | 86.73 |
| CCc1c[nH]c2c(N3CCCC3=O)cc(C(=O)N[C@@H](Cc3ccccc3)[C@H](O)CNC(C)(C)CCCC(C)C)cc12 [TCMDC-135025] | 68.24 |
| CN1CCN(c2nc(NCCNc3ccc([N+](=O)[O-])cc3)c3ccccc3n2)CC1 [TCMDC-124567] | 35.05 |
| CC(C)(C)C(C)(C)Cc1ccc(O)c(CN2CCN(c3ccccc3)CC2)c1 [TCMDC-125678] | -31.97 |
| Cc1cccc2[nH]c(-c3cccc(-c4cccc(NC(=O)CN5CCN(C)CC5)c4)c3)nc12 [TCMDC-136982] | 18.86 |
| CC(=O)N[C@H](C(=O)Nc1ccc(-c2cccc(-c3nc4c(C)cccc4[nH]3)c2)cc1)C(C)C [TCMDC-136853] | -50.38 |
| O=C1COC2(CN1CC1CCN(Cc3ccc(O)c(Cl)c3)C1)c1ccccc1-c1ccccc12 (stereo not drawn) [TCMDC-136343] | -1.738 |
| O=C(Nc1ccc(Cl)cc1)c1cc(Cl)ccc1NC(=O)C1CCc2ccccc2O1 (centres unmarked) [TCMDC-136640] | -15.02 |
| Cc1ccc(Nc2nccc(Nc3ccc4c(c3)nc(Nc3cc(C(C)(C)C)on3)n4C)n2)cc1S(C)(=O)=O [TCMDC-141889] | 96.33 |
| CCOC(=O)CN1Cc2cc(NCc3ccc4ccc5nc(C)[nH]c(=O)c5c4c3)ccc2C1=O [TCMDC-137815] | 10.92 |
| O=C(O)C(F)(F)F.c1cncc(CCNCc2ccc(-c3ccc(-c4nc5ccccc5[nH]4)s3)cc2)c1 [TCMDC-132876] | -17.55 |
| Cc1ccc2c(NN=Cc3cccc(F)c3)cc(C)nc2c1 [TCMDC-142067] | 59.3 |
| Cn1nc(-c2cccc(CNCCc3cccs3)c2)c2cnc(NC3CCCC3)nc21 [TCMDC-135031] | 12.01 |
| O=c1cc(NCCCNCc2cccc(Oc3ccccc3)c2)[nH]c2ccccc12 [TCMDC-139309] | 31.54 |
| COc1ccc(C(=O)COc2cccc(/C=C/C(=O)O)c2)cc1OC [TCMDC-137318] | -6.983 |
| O=C(/C=C/c1ccc(Cl)c(Cl)c1)N1CCN(C(=O)Nc2ccc(F)c(Cl)c2)CC1 [TCMDC-135942] | -48.62 |
| OCC1CCN(Cc2ccc(-c3cccc(-c4nc5ccc(C(F)(F)F)cc5[nH]4)c3)cc2)CC1 [TCMDC-133130] | -16.83 |
| FC(F)(F)c1ccc2nc(-c3ccc(-c4cccc(CN5CCN(CCN6CCOCC6)CC5)c4)cc3)[nH]c2c1 [TCMDC-133943] | -11.41 |
| CCOC(=O)/C(=N\OC(C)(C)C(=O)NCc1ccc(O)c(O)c1)c1csc(NC(c2ccccc2)(c2ccccc2)c2ccccc2)n1 [TCMDC-132099] | -13.25 |
| COC(=O)c1cccc(CNCc2cccc(-c3ccc(-c4nc5cccc(C)c5[nH]4)s3)c2)c1.O=C(O)C(F)(F)F [TCMDC-132956] | -38.48 |
| CC1CCN(C(=O)[C@H](Cc2c[nH]c3ccccc23)NS(=O)(=O)c2ccc(Cl)cc2)CC1 [TCMDC-125035] | 69.39 |
| Cc1cc(N[C@@H](C)C(=O)Nc2ccccc2)nc(NCCc2ccc(F)cc2)n1 [TCMDC-134798] | 30.85 |
| O=C(/C=C/c1ccc(Cl)c(Cl)c1)NC1CCN(Cc2ccc(O)cc2)CC1 [TCMDC-141741] | 16.03 |

| Structure (SMILES) | % Inhibition [%] |
| --- | --- |
| Cc1[nH]c(C)c(-c2ccc(OCc3cccc(C(F)(F)F)c3)nc2)c(=O)c1Br [TCMDC-135656] | 74.31 |
| CCCN(Cc1nnc(-c2cccs2)o1)C(=O)CSc1nnnn1-c1ccc(C)c(C)c1 [TCMDC-125240] | 7.835 |
| NC(N)=Nc1ccc(OCCCCCOc2ccc(N=C(N)N)c(Cl)c2)cc1Cl [TCMDC-137577] | 34.57 |
| c1ccc2[nH]c(-c3ccc(-c4ccc(CN5CCN(c6ccncc6)CC5)cc4)s3)nc2c1 [TCMDC-136770] | -27.84 |
| COc1ccc(C23Oc4cc(OC)cc(OC)c4C2(O)C2(CC3c3ccccc3)SCCCS2)cc1 (stereo not drawn) [TCMDC-132098] | 11.15 |
| Cc1cc(N[C@@H](CC(C)C)C(=O)NCCOc2ccccc2)nc(NCC2CCCCC2)n1 [TCMDC-134919] | -82.39 |
| Oc1ccccc1CNCC(O)c1cc(C(F)(F)F)cc(C(F)(F)F)c1 (centres unmarked) [TCMDC-140304] | -68.09 |
| CC(C)NCc1ccc(OCc2cccc(COc3ccc(CNC(C)C)cc3I)c2)c(I)c1 [TCMDC-137259] | 114.3 |
| COc1ccc(-c2ncnc(C(F)(F)F)c2-c2ccc(Cl)cc2)c(O)c1 [TCMDC-123728] | 11.32 |
| CCN(CC)CCN(Cc1ccc(-c2ccc(C(F)(F)F)cc2)cc1)C(=O)c1c[nH]c2ccc(Br)cc12 [TCMDC-141557] | 106.7 |
| O=C(Nc1cccc(-c2cccc(CN3CCCC3)c2)c1)c1cccc(Cl)c1 [TCMDC-132659] | 85.38 |
| FC(F)(F)c1ccccc1OCc1cc(-c2ccncc2)c(COc2ccccc2C(F)(F)F)cc1C1=CCNCC1 [TCMDC-134498] | 112.2 |
| CCC(CC)CN1C(=O)C(c2ccccc2)(c2ccccc2)N=C1N [TCMDC-136491] | 13.18 |
| CCn1c(-c2nonc2N)nc2c(-c3cccc(Cl)c3)ncc(OCCCNCCc3cnc[nH]3)c21 [TCMDC-135919] | 106.8 |
| O=C(Nc1cccc(CN2CCN(C(=O)c3cccc(F)c3)CC2)c1)c1cccs1 [TCMDC-136330] | 79.41 |
| Cc1cc(N2CCN(C(=O)OC(C)(C)C)CC2)ccc1N [TCMDC-125886] | -87.61 |
| NCC1CCCN1Cc1ccc(-c2ccc(-c3nc4ccc(C(F)(F)F)cc4[nH]3)cc2)cc1 (centres unmarked) [TCMDC-132995] | 50.61 |
| Cl.c1ccc2c(Nc3ccc(OCCOCCOc4ccc(Nc5c6ccccc6nc6ccccc56)cc4)cc3)c3ccccc3nc2c1 [TCMDC-137355] | 108.9 |
| Cc1cc(C(=O)Nc2ccc(OCc3ccccc3)cc2)on1 [TCMDC-124596] | 15.42 |
| C[C@H]1CN(Cc2cccc(-c3cc(CNC(=O)c4cccc(CN5CCN(CCOc6ccccc6)CC5)c4)ccc3F)c2)CCN1 [TCMDC-136210] | 110.3 |
| CCN(CC)CCCC(C)Nc1c2ccc(Cl)cc2nc2ccc(OC)cc12 (centres unmarked) [TCMDC-125480] | 101 |
| OC(c1n[nH]c(=S)n1-c1ccccc1)C(O)c1n[nH]c(=S)n1-c1ccccc1 (centres unmarked) [TCMDC-125763] | 1.463 |
| CCN(CC)CCN(Cc1ccc(-c2ccc(C(F)(F)F)cc2)cc1)C(=O)Cn1c(CCc2cccc(F)c2F)nc(=O)c2cccnc21 [TCMDC-141013] | 97.72 |

| Structure (SMILES) | % Inhibition [%] |
| --- | --- |
| Cc1ccc(-c2noc(=O)n2CC(=O)Nc2ccccc2-c2ccccc2)cc1 [TCMDC-123570] | 15.39 |
| CC[C@H]1CN2CC[C@@H]1C[C@H]2[C@H](O)c1cc(N2CCC(C)CC2)nc2ccc(OC)cc12 [TCMDC-141419] | 96.92 |
| O=C(N[C@@H](CC1CCCCC1)C(=O)NCCN1CCCCC1)c1ccc(O)c(-c2cccc(C(F)(F)F)c2)c1 [TCMDC-140818] | 37.36 |
| Cc1ccc(NC(=O)N2CCN(CCCCCNC(=O)/C=C/c3ccc(Cl)c(Cl)c3)CC2)cc1C [TCMDC-135732] | -3.92 |
| COc1ccc(Nc2nccc(NCCNC(=O)c3cc4ccccc4s3)n2)cc1 [TCMDC-133643] | 10.68 |
| CCN(CC)CCOc1ccc(Nc2ncc3cc(-c4c(Cl)cccc4Cl)c(=O)n(C)c3n2)cc1 [TCMDC-140940] | 0.9022 |
| CCNc1cc(C(=O)N[C@@H](Cc2ccccc2)[C@H](O)CNCc2cc(C#N)ccc2OC)cc(N2CCCC2=O)c1 [TCMDC-141684] | 32.6 |
| CCCn1c(SCC(=O)Nc2cc(C(F)(F)F)ccc2Cl)n[nH]c1=O [TCMDC-123566] | -8.395 |
| Cc1c(C)n(C2CCCC2)c2ncnc(OC3CCN(CC(=O)NCC4CC4)CC3)c12 [TCMDC-134421] | 19.09 |
| O=C1NC(=O)C(c2ccc(Cl)cc2)=C1Nc1cccc(S(=O)(=O)C(F)(F)F)c1 [TCMDC-139487] | 41.44 |
| CN1CCCN(Cc2ccc(-c3ccc(NC(=O)c4ccc(Cl)cc4)cc3)cc2)CC1 [TCMDC-132585] | -0.9433 |
| CCOc1ccc(C(C)NC(=O)Cc2ccccc2F)cc1OCC (stereo not drawn) [TCMDC-123564] | 31.28 |
| CCOC(=O)CCCc1cc(NC2CCN(C)CC2)nc(Nc2ccc(C)cc2)n1 [TCMDC-134016] | -52.81 |
| Cc1ccc(NC(=O)c2ccc3ncccc3c2)cc1OC1CCN(Cc2ccsc2)C1 (stereo not drawn) [TCMDC-133949] | -9.977 |
| COc1ccccc1NC(=O)Nc1cccc(-c2ccc(-c3nc4ccc(C(F)(F)F)cc4[nH]3)cc2)c1 [TCMDC-133203] | -14.42 |
| CC(C)n1ncc2c(C(=O)N3CCCCCC3)cc(-c3ccccc3)nc21 [TCMDC-125259] | 6.769 |
| Cc1ccc(C2CCN(CCCCNC(=O)c3ccc(-c4ccc(C#N)cc4)cc3)CC2)c(O)c1 [TCMDC-138658] | -70.86 |
| CCCNC(=O)C1CCN(C(c2ccc(Cl)cc2)c2ccc(Cl)cc2)CC1 [TCMDC-135518] | 16.22 |
| O=S(=O)(c1ccccc1)n1ccc2cc(Nc3ncnc4cc(C#C[C@H]5CCCN5)sc34)ccc21 [TCMDC-138913] | 83.41 |
| CN1CCCN(Cc2cccc(-c3ccc(NC(=O)c4ccc(Cl)cc4)cc3)c2)CC1 [TCMDC-132667] | 81.69 |
| N=c1sc2ccccc2n1CC(O)c1ccc(Cl)c(Cl)c1 (centres unmarked) [TCMDC-124031] | 27.67 |
| CC(C)(C)[C@@H](Nc1ccc(C#N)c2ccccc12)C(=O)NC1(Cc2ccc(O)c(Br)c2)CCCC1 [TCMDC-136784] | 27.12 |
